Hits are enriched below; roughly 3.5% of the tested compounds scored in any of these assays.
UGM FP inh: inhibitors of M. tuberculosis UDP-galactopyranose mutase | P9WIQ1 | purified UGM, fluorescence polarization probe displacement | inhibition, % at 10 µM | actives 0.06% (n = 320,000) | AID 504406; in the data active = inhibition above about 10%, passing the limit was not always enough
Rv3671c protease: inhibits the M. tuberculosis serine protease Rv3671c; inhibition, % at 5.96 µM; actives 0.048% (n = 320,000); AID 2606; in the data active = inhibition above about 38%;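 note: extracellular domain of Rv3671c used as enzyme; 0% = enzyme with DMSO and 100% = no enzyme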
Mtb hypoxia inh: inhibitors of hypoxia-regulated fluorescent reporter in Mycobacterium tuberculosis; M. tuberculosis hypoxia-regulated fluorescent reporter, fluorescence; fluorescence inhibition, % (no concentration beside the values); actives 0.1% (n = 300,000); in the data active = fluorescence inhibition mostly above about 23%, no sharp cut-off; inactive = mostly below about 17%
GDH-TPI counter-1: counter-screen for M. tuberculosis FBA inhibitors: GDH-TPI coupled enzymes; GDH-TPI coupled enzyme counterscreen, NADH absorbance; AID 588335; inhibition, % at 4.8 µM; actives 1.2% (n = 360,000); in the data active = inhibition above about 30%;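 note: 0% = DMSO wells and 100% = wells lacking the enzyme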
FadD28 binding: blocks FadD28 binding to the bisubstrate probe; actives 0.22% (n = 360,000); AID 588549; fluorescence polarization; inhibition, % at 12.5 µM; in the data active = inhibition above about 8.5%, passing the limit was not always enough
Mtb FBA inh: inhibitors of M. tuberculosis fructose-bisphosphate aldolase | actives 2.3% (n = 360,000) | purified M. tuberculosis FBA, fluorescence read-out | inhibition, % at 1 µM;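 note: 0% = vehicle and 100% = reference inhibitor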
Target sequence (P9WQA3 whole entry, looked up): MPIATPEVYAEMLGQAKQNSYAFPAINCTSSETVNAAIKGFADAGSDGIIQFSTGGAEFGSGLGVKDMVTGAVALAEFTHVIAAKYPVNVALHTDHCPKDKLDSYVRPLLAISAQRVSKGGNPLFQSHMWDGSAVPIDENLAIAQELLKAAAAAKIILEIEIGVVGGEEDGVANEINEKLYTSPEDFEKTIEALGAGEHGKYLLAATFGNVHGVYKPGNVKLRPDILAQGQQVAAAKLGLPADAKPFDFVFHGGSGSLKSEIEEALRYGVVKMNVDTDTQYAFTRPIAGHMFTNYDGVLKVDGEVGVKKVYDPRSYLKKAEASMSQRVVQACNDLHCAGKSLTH
Mtb FBA confirm: Mtb FBA inhibition, confirmed. shares compounds with Mtb FBA inh. purified M. tuberculosis FBA, fluorescence read-out. inhibition, % at 1 µM. actives 78% (n = 5,600);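 note: 0% = vehicle wells and 100% = reference inhibitor wells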
GDH-TPI counter-2: GDH-TPI inhibition counter-screen for FBA inhibitors | shares compounds with Mtb FBA inh | GDH-TPI coupled enzyme counterscreen, fluorescence | inhibition, % at 1 µM | actives 81% (n = 5,600) | AID 652141; in the data active = inhibition above about 10%
Numbers without * were called inactive; · = not tested or not shown; + = active, no number. Cut-off read from the data, not from the text of the source, unless noted: active = inhibition above about 27%; inactive = the rest.

SMILES	UGM FP inh	Rv3671c protease	Mtb hypoxia inh	GDH-TPI counter-1	FadD28 binding	Mtb FBA inh	Mtb FBA confirm	GDH-TPI counter-2
CCOC(=O)N1CCN(C(=O)c2cc3c(=O)n4ccccc4nc3s2)CC1	0.6	-6.7	-5.3	13.0	0.1	49.0*	66.5*	58.0*
COc1cc(CCCN2C(=S)NCC2CC2CCCCC2)cc(OC)c1OC (configuration not stated)	·	·	-4.9	·	·	·	·	·
O=C(CNC(=O)c1ccc2c(c1)OCO2)NN=Cc1cccc([N+](=O)[O-])c1	·	·	13.8	·	·	·	·	·
Fc1ccc(-c2cc3nc(-c4ccccc4)cc(N4CCOCC4)n3n2)cc1	-0.6	5.7	3.3	6.5	-1.4	7.2	·	·
CNC(=O)c1ccc(-c2sc3nc(N4CCOCC4)c4c(c3c2N)CC(C)(C)OC4)o1	1.9	0.8	·	24.3	-2.8	40.9*	45.5*	29.9*
O=C(CN(c1ccccn1)S(=O)(=O)c1ccc(F)cc1)Nc1ccc(F)cc1F	3.0	3.2	-2.7	6.0	-3.0	34.7*	116.9*	90.1*
C=C1CCN(C(C(=O)OCc2ccc(C)cc2)C(C)C)S(=O)(=O)c2ccccc21 (configuration not stated)	·	·	11.9	·	·	·	·	·
COC(=O)/C(=C/Nc1cccc2ccccc12)[N+](=O)[O-]	-3.5	7.0	19.6	-1.9	-1.4	73.9*	98.3*	80.1*
CCOC(=O)c1sc(=S)n(-c2ccccc2)c1N(C(C)=O)C(C)=O	-0.2	7.5	4.8	10.8	-0.5	-0.5	·	·
COc1ccc(C2OC34CCCCC3C(C#N)(C#N)C2(C#N)C(=N)O4)cc1 (configuration not stated)	2.8	12.3	·	-11.0	4.9	38.9*	80.3*	66.6*
Cc1cc(-c2ccccc2)n2ncc(C#N)c2n1	5.2	-0.5	11.4	24.5	-1.1	55.1*	-1.6	-6.5
N#Cc1nc(-c2ccc(F)cc2)oc1N1CCN(C(=O)c2ccco2)CC1	2.3	-7.5	-2.8	16.6	-0.2	9.0	·	·
O=C(COC(=O)/C=C/c1ccc(Cl)c(Cl)c1)NC1CCS(=O)(=O)C1 (configuration not stated)	-0.6	-0.1	2.4	-4.0	·	-0.7	·	·
COc1ccc2c(c1OC)C(=O)N1C(C(=O)O)Cc3c([nH]c4ccccc34)C21 (configuration not stated)	1.3	-15.9	3.3	0.3	-3.6	36.4*	107.3*	89.3*
C[C@]12C(=O)N(c3ccccc3)C(=O)N1C1c3ccccc3OCC1C2c1ccccc1 (some centres not stated)	·	·	-0.9	·	·	·	·	·
O=C(NCc1ccco1)C(c1ccccc1)N(C(=O)Cc1cccs1)c1cccnc1 (configuration not stated)	-1.3	-3.5	-7.5	1.0	-1.4	-2.8	·	·
COc1ccc(CC(=O)NCC2CCCCC2)cc1OC	0.4	-1.1	11.6	8.0	0.0	27.8*	-7.6	-8.8
Cc1ccc(C(=NO)c2oc3c(C)c4oc(=O)cc(C)c4cc3c2C)cc1	·	·	0.4	·	·	·	·	·
CC1=NN(C(N)=S)C(=O)C1N=Nc1ccccc1O (configuration not stated)	-0.8	0.9	4.2	12.9	-0.4	-3.2	·	·
Fc1cccc(-c2cc3nc(-c4ccccc4)cc(N4CCC5(CC4)OCCO5)n3n2)c1	-0.2	-25.3	·	7.1	-4.9	52.7*	-1.6	-5.5
CC1CN(C(C)CO)C(=O)c2cc(NC(=O)Nc3ccc(F)cc3)ccc2OC1CN(C)Cc1ccccc1 (configuration not stated)	·	·	5.1	·	·	·	·	·
O=C(COC(=O)c1ccccc1)NCC1CCCO1 (configuration not stated)	1.6	-4.2	18.2	-3.1	-3.3	-4.0	·	·
O=C(O)CCC(=NNC(=O)c1ccc(-c2ccccc2)cc1)c1ccccc1	·	·	13.5	·	·	·	·	·
O=C(COC(=O)c1ccc([N+](=O)[O-])o1)NC1CCCCC1	-1.7	-8.1	·	-0.5	-2.2	-4.1	·	·
CCN1C(=NN)c2cccc3cccc1c23	·	·	2.9	·	·	·	·	·
SMILES	UGM FP inh	Rv3671c protease	Mtb hypoxia inh	GDH-TPI counter-1	FadD28 binding	Mtb FBA inh	Mtb FBA confirm	GDH-TPI counter-2
CCCCCC(=O)Nc1cccc(-c2nc3ncccc3o2)c1	0.0	-4.2	4.8	8.2	-2.8	41.2*	72.0*	61.0*
CCOC(=O)C(C)Oc1cc(C)cc2oc(=O)c3c(c12)CCCC3 (configuration not stated)	·	-5.8	1.4	12.7	0.7	75.3*	65.3*	61.5*
C=CCn1c(SCC(=O)Nc2nncs2)nnc1-c1ccco1	-1.0	3.2	3.4	-0.8	-2.9	75.2*	+	+
COc1ccc(CCNC(=O)COC(=O)c2ccccc2NCCO)cc1OC	1.3	0.1	7.8	5.0	-0.4	91.0*	128.2*	77.6*
CC(C)NC(=O)COc1ccc(C=NNS(=O)(=O)c2ccccc2)cc1	·	·	6.7	·	·	·	·	·
O=C(COC(=O)[C@@H]1CCCN1C(=O)c1cccs1)NCCc1ccccc1	-2.0	2.6	11.8	-0.3	0.7	27.5*	-1.2	-0.6
Cc1cc(-c2nc3ncccc3o2)ccc1NC(=S)NC(=O)c1ccco1	-0.7	1.2	5.0	10.5	-0.8	32.9*	39.4*	32.2*
O=C1Nc2ccc(S(=O)(=O)NCC3CCCO3)c3cccc1c23 (configuration not stated)	-0.1	-7.3	8.2	3.2	0.2	49.6*	46.6*	30.5*
O=C(NN=Cc1ccc(O)c(O)c1)NC12CC3CC(CC(C3)C1)C2	·	·	2.3	·	·	·	·	·
CNCc1cc(Cl)cc(OC)c1OC(C)C	·	·	14.2	0.0	-1.1	65.0*	78.9*	86.0*
N#Cc1c2c(c(NCCOCCO)n3c1nc1ccccc13)CCCC2	-1.4	-2.2	7.3	9.8	1.7	15.5	·	·
Cc1cc(Cl)ccc1OCC(=O)O	0.4	3.0	24.4	-5.7	-1.0	-0.5	·	·
COc1ccc2c(c1)CCc1cnc(N)nc1-2	-4.5	-3.0	-1.9	30.5	-0.2	106.3*	-3.4	-2.4
Cc1cc(C)n2nc(C(=O)NN=Cc3ccccc3C)nc2n1	·	·	-3.7	·	·	·	·	·
CNc1ccccc1C(=O)OCC(=O)N(CCOC)c1c(N)n(CC(C)C)c(=O)[nH]c1=O	2.1	6.5	-2.0	10.4	-0.3	92.4*	+	+
Nc1c(O)cccc1C(=O)O	0.4	-63.8	-6.0	1.4	-1.4	39.7*	+	192.6*
CCCCNc1c(-c2ccc(OC)c(Sc3ccc(OC)cc3)c2)nc2cnccn12	-2.6	-3.6	7.9	5.3	3.9	20.4	·	·
Cc1nc2cccc(C(=O)Oc3ccc([N+](=O)[O-])cc3)c2o1	0.3	-7.7	2.5	4.4	-0.6	43.1*	158.6*	146.0*
COc1ccc(-n2c(C)nnc2SCC(=O)NC2CC2)cc1	-1.7	-7.1	·	-3.0	-0.6	91.8*	42.1*	34.0*
COC(=O)c1cc(OC)c(OC)cc1NC(=S)Nc1cccc(Cl)c1	-1.2	-0.9	·	4.7	-2.9	-7.3	·	·
Cc1cc(CNC(=O)C2CC2C(NP(=O)(c2ccccc2)c2ccccc2)c2ccccc2)nn1C (configuration not stated)	·	·	11.9	·	·	·	·	·

Screens: PubChem, several laboratories
